Laboratory results reported in article PMC7862700, “An all-to-all approach to the identification of sequence-specific readers for epigenetic DNA modifications on cytosine”.

Experiments:
Test in all cases: DAPPL (digital affinity profiling via proximity ligation, sequencing); 10 mM Tris-HCl pH 7.5, 50 mM NaCl, 1 mM DTT, 4% glycerol, room temperature, 30 min; GST-TFs on glutathione beads, 16-mer random dsDNA library, 0.1% formaldehyde crosslink after washing; high values mean tight binding
Conditions in all cases: protein: recombinant; tags: N-terminal GST; dsDNA, one strand shown
GABPA = biological target: T1, GABPA (Homo sapiens, UniProt Q06546 1-454)
T1 sequence: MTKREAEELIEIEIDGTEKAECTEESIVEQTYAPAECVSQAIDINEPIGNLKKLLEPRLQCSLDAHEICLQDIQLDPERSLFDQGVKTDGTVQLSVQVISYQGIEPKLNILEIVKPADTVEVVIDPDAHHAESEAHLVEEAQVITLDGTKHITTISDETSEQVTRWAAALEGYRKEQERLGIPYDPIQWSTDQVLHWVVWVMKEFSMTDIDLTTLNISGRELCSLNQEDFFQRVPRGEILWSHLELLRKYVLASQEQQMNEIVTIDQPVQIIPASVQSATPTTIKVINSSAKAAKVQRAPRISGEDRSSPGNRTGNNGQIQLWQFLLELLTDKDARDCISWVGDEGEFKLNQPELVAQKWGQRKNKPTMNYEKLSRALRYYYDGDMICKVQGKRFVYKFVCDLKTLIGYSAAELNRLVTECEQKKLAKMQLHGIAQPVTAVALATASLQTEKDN
In short: (§1)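 Human transcription factors fused to GST were expressed in yeast, captured on glutathione beads, given DNA barcodes and pooled with a GST-only negative control. Pools were incubated with 200 nmole of a 16-mer random double-stranded DNA library in Tris/NaCl/DTT/glycerol buffer at room temperature for 30 min. They were then washed, crosslinked with 0.1% formaldehyde, proximity-ligated (BsaI/T4 ligase, 1 h, 37 °C), PCR-amplified and sequenced on an Illumina NextSeq500. Binding signal is each 6-mer's read frequency for a factor divided by its frequency for the GST control.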

ETV5 = ETV5 (Homo sapiens, UniProt P41161 1-510)
Sequence of ETV5 (P41161 whole entry): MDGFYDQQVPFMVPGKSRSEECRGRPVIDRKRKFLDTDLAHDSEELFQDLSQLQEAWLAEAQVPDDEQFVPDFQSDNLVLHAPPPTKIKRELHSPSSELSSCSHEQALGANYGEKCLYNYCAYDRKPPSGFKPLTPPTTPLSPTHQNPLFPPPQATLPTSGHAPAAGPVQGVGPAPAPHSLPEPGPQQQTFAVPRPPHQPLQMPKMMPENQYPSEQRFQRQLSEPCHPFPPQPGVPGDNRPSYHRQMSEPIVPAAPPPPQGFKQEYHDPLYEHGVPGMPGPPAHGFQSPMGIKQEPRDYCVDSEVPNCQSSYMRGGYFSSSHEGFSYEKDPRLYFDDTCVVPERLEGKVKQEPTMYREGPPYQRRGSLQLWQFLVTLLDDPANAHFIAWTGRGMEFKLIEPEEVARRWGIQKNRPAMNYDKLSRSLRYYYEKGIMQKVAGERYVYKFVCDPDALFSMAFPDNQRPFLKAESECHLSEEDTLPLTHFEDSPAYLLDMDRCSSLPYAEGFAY
In short: as §1

ELF3 = biological target: T2, ELF3 (Homo sapiens, UniProt P78545 1-371)
T2 sequence: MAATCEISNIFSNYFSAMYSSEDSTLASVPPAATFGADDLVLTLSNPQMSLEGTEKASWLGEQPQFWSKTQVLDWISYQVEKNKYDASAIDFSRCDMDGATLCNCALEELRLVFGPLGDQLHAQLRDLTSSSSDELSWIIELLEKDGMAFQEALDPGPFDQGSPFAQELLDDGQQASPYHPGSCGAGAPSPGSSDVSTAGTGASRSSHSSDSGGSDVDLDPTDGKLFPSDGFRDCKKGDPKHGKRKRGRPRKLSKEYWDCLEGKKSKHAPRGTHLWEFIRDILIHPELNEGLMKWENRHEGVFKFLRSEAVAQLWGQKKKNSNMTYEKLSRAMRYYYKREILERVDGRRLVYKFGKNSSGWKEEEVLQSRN
In short: as §1

ETV3 = biological target: T3, ETV3 (Homo sapiens, UniProt P41162-2 1-143)
T3 sequence: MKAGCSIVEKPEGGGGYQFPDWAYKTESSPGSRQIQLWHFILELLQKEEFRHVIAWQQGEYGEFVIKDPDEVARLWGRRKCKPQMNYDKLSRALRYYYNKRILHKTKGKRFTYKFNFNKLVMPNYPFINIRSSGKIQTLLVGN
In short: as §1

ERG = biological target: T4, ERG (Homo sapiens, UniProt P11308 1-479)
T4 sequence: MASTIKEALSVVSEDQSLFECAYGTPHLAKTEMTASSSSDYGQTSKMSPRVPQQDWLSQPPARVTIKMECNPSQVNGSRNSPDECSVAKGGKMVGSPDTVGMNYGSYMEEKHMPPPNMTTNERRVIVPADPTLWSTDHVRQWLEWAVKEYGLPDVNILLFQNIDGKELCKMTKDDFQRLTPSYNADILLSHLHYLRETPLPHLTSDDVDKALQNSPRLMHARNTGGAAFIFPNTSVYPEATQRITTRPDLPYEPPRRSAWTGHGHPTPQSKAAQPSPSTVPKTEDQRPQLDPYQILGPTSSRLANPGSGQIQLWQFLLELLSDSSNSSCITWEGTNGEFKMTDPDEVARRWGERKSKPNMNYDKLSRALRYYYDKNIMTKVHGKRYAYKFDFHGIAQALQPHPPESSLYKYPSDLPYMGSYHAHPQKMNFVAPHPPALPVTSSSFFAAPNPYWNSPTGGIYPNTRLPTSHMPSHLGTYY
In short: as §1

ELF1 = ELF1 (Homo sapiens, UniProt P32519 1-619)
Sequence of ELF1 (P32519 whole entry): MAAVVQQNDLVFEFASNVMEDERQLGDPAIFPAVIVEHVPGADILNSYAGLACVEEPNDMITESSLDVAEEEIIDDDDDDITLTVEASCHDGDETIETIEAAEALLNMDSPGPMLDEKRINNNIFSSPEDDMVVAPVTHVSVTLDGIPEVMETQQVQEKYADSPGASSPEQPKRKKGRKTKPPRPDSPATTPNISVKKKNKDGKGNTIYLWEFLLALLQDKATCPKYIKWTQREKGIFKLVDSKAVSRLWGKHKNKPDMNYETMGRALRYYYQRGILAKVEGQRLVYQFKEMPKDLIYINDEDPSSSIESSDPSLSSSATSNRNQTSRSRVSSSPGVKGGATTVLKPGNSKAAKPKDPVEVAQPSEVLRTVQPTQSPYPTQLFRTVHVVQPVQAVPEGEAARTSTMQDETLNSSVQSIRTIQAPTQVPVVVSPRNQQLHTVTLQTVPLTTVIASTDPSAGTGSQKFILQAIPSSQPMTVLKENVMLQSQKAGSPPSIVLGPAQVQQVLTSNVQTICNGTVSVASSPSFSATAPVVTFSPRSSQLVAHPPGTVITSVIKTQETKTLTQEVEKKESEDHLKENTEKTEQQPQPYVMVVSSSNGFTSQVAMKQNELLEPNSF
In short: as §1

EHF = biological target: T5, EHF (Homo sapiens, UniProt Q9NZC4 1-300)
T5 sequence: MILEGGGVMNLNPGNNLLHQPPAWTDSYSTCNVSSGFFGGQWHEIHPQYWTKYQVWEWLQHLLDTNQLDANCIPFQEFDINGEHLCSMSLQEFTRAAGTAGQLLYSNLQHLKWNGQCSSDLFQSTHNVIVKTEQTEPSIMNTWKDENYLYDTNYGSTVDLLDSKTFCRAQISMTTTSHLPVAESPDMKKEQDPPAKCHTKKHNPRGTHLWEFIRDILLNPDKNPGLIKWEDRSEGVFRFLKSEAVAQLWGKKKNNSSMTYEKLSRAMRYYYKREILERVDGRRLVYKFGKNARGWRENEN
In short: as §1

SPIB = SPIB (Homo sapiens, UniProt Q01892 1-262)
Sequence of SPIB (Q01892 whole entry): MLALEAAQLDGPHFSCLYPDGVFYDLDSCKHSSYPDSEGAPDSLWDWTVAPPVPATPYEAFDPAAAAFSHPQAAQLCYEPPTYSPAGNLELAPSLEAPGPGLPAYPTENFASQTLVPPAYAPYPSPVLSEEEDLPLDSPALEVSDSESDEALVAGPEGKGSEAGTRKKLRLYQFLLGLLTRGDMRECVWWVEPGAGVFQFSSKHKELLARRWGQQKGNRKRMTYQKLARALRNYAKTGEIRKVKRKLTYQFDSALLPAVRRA
In short: as §1

FEV = biological target: T6, FEV (Homo sapiens, UniProt Q99581 1-238)
T6 sequence: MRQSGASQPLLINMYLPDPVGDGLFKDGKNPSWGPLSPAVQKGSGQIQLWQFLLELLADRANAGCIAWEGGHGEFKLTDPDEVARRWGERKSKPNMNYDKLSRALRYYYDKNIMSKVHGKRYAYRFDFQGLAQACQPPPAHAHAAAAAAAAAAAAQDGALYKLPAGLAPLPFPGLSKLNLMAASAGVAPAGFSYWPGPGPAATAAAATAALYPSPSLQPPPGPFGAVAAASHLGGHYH
In short: as §1

ELF4 = ELF4 (Homo sapiens, UniProt Q99607 1-663)
Sequence of ELF4 (Q99607 whole entry): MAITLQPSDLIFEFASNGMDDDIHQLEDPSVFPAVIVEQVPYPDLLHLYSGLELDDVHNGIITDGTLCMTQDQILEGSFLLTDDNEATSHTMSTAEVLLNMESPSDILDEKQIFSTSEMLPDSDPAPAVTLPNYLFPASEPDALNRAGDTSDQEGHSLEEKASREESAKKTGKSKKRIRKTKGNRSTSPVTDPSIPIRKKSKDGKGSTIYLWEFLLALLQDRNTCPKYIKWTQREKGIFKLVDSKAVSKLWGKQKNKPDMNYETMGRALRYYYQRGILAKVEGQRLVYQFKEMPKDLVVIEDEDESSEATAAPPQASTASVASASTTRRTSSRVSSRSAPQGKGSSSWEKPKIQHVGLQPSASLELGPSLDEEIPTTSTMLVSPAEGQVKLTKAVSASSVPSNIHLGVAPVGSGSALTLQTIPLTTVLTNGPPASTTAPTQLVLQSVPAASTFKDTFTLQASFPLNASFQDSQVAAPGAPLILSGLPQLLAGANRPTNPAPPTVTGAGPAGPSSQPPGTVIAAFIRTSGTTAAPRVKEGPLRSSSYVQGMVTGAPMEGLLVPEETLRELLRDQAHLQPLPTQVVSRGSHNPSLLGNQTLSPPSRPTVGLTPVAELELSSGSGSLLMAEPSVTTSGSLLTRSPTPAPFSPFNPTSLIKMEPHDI
In short: as §1

ETV2 = biological target: T7, ETV2 (Homo sapiens, UniProt O00321 1-342)
T7 sequence: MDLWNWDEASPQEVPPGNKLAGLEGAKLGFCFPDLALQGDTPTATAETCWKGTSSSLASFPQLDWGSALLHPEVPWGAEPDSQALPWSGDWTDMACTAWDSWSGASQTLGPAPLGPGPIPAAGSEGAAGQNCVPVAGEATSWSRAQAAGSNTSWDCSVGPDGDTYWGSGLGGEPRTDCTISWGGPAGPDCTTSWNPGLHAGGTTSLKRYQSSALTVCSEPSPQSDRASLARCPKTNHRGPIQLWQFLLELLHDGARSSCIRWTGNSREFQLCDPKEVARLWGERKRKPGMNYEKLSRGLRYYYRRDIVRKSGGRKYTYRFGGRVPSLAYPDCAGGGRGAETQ
In short: as §1

ETV1 = ETV1 (Homo sapiens, UniProt P50549 1-477)
Sequence of ETV1 (P50549 whole entry): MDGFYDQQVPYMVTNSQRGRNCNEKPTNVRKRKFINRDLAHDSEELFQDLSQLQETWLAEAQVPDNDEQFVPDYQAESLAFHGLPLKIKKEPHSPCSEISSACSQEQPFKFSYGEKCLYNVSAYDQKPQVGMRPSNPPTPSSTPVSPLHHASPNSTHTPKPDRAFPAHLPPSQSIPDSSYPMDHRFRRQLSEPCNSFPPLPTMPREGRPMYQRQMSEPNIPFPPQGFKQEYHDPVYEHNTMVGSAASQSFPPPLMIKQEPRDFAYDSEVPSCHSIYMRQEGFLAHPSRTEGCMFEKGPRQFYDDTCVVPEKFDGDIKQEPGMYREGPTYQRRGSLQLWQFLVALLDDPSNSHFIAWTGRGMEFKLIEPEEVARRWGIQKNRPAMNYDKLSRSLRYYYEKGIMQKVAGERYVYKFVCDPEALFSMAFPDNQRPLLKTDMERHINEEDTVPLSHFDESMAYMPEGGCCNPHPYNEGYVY
In short: as §1

ERF = biological target: T8, ERF (Homo sapiens, UniProt P50548 1-548)
T8 sequence: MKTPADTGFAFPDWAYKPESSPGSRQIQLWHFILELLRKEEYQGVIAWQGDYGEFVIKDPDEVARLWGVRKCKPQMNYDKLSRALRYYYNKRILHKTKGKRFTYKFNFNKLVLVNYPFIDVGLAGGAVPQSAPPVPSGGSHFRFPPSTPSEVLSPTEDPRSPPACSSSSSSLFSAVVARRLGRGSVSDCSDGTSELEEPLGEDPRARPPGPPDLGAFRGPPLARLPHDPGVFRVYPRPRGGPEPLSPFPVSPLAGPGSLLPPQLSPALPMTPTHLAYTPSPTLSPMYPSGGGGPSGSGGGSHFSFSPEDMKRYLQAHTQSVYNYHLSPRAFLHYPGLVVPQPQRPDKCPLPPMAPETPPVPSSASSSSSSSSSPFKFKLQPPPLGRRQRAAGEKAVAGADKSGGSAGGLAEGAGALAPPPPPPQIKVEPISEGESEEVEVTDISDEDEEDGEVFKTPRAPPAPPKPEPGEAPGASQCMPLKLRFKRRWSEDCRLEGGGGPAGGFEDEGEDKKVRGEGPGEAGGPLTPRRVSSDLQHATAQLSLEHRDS
In short: as §1

ETV3L = biological target: T9, ETV3L (Homo sapiens, UniProt Q6ZN32 1-361)
T9 sequence: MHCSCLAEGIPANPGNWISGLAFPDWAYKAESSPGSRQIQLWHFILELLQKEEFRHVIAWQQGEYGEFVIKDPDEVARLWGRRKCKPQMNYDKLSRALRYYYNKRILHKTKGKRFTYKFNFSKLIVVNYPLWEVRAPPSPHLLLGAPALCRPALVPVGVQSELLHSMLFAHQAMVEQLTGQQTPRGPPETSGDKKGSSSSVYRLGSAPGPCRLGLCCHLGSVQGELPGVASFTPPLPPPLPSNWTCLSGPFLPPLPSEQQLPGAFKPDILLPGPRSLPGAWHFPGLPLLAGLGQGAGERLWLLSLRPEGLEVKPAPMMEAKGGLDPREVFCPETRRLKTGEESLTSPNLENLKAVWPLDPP
In short: as §1

SPDEF = biological target: T10, SPDEF (Homo sapiens, UniProt O95238 1-335)
T10 sequence: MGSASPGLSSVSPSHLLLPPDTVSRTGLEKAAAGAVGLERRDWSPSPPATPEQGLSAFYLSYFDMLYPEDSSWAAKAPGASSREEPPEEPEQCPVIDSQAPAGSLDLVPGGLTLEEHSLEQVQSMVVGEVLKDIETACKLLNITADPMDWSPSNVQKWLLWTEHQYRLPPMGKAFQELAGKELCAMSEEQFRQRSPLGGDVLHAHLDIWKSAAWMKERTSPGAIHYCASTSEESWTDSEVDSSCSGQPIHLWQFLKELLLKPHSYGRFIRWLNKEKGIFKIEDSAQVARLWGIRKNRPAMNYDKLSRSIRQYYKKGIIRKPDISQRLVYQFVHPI
In short: as §1

ETV7 = biological target: T11, ETV7 (Homo sapiens, UniProt Q9Y603 1-341)
T11 sequence: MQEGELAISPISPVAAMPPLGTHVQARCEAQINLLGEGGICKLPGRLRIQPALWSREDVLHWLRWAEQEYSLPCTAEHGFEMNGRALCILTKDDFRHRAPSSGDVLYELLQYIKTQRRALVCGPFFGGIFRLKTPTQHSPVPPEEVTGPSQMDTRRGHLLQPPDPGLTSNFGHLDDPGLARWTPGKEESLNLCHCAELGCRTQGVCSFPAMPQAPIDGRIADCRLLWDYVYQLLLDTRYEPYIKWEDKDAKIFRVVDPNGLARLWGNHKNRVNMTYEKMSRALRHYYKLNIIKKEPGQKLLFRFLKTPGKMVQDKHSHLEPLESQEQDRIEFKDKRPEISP
In short: as §1

Sequence	binding signal (GABPA)	binding signal (ETV5)	binding signal (ELF3)	binding signal (ETV3)	binding signal (ERG)	binding signal (ELF1)	binding signal (EHF)	binding signal (SPIB)	binding signal (FEV)	binding signal (ELF4)	binding signal (ETV2)	binding signal (ETV1)	binding signal (ERF)	binding signal (ETV3L)	binding signal (SPDEF)	binding signal (ETV7)
GAGCTT	1.08 fold enrichment (6-mer frequency, TF over GST control)	1.04 fold enrichment (6-mer frequency, TF over GST control)	1.04 fold enrichment (6-mer frequency, TF over GST control)	1.03 fold enrichment (6-mer frequency, TF over GST control)	–	–	–	–	–	–	–	–	–	–	–	–
ACTGGA	1.12 fold enrichment (6-mer frequency, TF over GST control)	1.09 fold enrichment (6-mer frequency, TF over GST control)	1.1 fold enrichment (6-mer frequency, TF over GST control)	1.05 fold enrichment (6-mer frequency, TF over GST control)	1.08 fold enrichment (6-mer frequency, TF over GST control)	1.03 fold enrichment (6-mer frequency, TF over GST control)	1.02 fold enrichment (6-mer frequency, TF over GST control)	1.03 fold enrichment (6-mer frequency, TF over GST control)	1 fold enrichment (6-mer frequency, TF over GST control)	1.1 fold enrichment (6-mer frequency, TF over GST control)	1.17 fold enrichment (6-mer frequency, TF over GST control)	1.06 fold enrichment (6-mer frequency, TF over GST control)	1.03 fold enrichment (6-mer frequency, TF over GST control)	1.02 fold enrichment (6-mer frequency, TF over GST control)	1.02 fold enrichment (6-mer frequency, TF over GST control)	1.01 fold enrichment (6-mer frequency, TF over GST control)
